HCV inhibitor – blocks hepatitis C virus | Huh7.5.1 HCVcc-Cre infection, luciferase reporter, 44 h | Potency, µM (top dose mostly 41.8 µM), for inactives: at the highest dose activity change, negative = inhibition, hits mostly inhibitors | 3.4% of 340,000 active
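Luciferase read-out (15 sec integration) after a 15 min room-temperature substrate step quantifies HCVcc-Cre infection. Cells, 1,000 per well, had compound added 4 h post-plating, then virus at ~0.5 moi, and were cultured 44 h.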
Pf growth 48h – P. falciparum growth inhibition at 48 hours (one generation); P. falciparum luciferase growth in erythrocytes, 48 h; Potency, µM (series often up to 28.7 µM), for the others: top-dose activity change, negative = inhibition, usual class: inhibitors; 5.9% of 310,000 active
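Firefly luciferase activity from engineered P. falciparum reports growth; inhibitors lower the luminescent signal. Cultures contained 2% hematocrit erythrocytes at 0.1% final parasitemia.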
Pf growth 96h – P. falciparum growth inhibition at 96 hours; 6.9% of 320,000 active; P. falciparum luciferase reporter growth, 96 h; Potency, µM (titrated, usually from 28.7 µM), inactives show at the highest dose activity change, negative = inhibition, usual class: inhibitors; AID 504834
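Compounds incubated with erythrocytes infected by luciferase-expressing P. falciparum (2% hematocrit, 0.05% parasitemia final) for 96 hours, 37 C in 5% CO2. Growth inhibition scored as decreased luciferase luminescence.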
AMA1-RON2 inh – inhibitors of Plasmodium falciparum AMA1-RON2 interaction. AlphaScreen AMA1-biotinylated RON2 peptide binding. Potency, µM (series often up to 58.2 µM), for the others: at the highest dose activity change, negative = inhibition, usual class: inhibitors. 0.2% of 360,000 active;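 note: 0% = vehicle wells and -100% = peptide control; nearly all actives have a fitted effect of over 45% in size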
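AMA1 (3D7) with his tag at 25 nM final met compounds first, then biotinylated RON2 peptide at 25 nM; detection used donor plus acceptor beads, 10 µg/mL apiece, read by AlphaScreen after 30 min at room temperature.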
* marks the source's active call; other numbers are inactive results; ? = inconclusive; / = not tested or not shown; [ ] = dose if it differs, or a comment. Shown are actives, neighbours in structure and some others; about 11% of the full set was active somewhere. Calls come from the whole dose curve; as a rule, active = well fitted curve in the direction sought with a large enough effect; inconclusive = small, poorly fitted or top-dose-only effect, or another doubt; inactive = no such curve, though single readings can be large; an effect the other way counts as inactive or inconclusive. Unless noted, % is set by controls: 0 for no effect and ±100 for the full control effect; potency is the fitted concentration of half-maximal effect.

SMILES	HCV inhibitor	Pf growth 48h	Pf growth 96h	AMA1-RON2 inh
COc1ccc(CCC(=O)Nc2cccc(S(=O)(=O)N3CCCCCC3)c2)cc1OC	?	10.4µM*	?	-2.3%
NNC(=O)CN1C(c2cccc(Cl)c2)=Nc2ccc(Br)cc2C1c1ccccc1 (centres undefined)	-0.1%	1.85µM*	89.5%	28.0%
O=C1CCN(Cc2nc(-c3ccc(Cl)cc3)no2)CCN1	?	19.8%	10.4µM*	-1.7%
Cc1ccc2cc(C=C(C#N)C#N)c(N3CCCCC3)nc2c1	?	0.4%	0.0%	2.7%
COc1ccc([C@@H]2[C@@H]3C(=O)N(C(C)(C)C)C(=O)[C@@H]3[C@]3(Cc4ccccc4)C(=O)N(c4ccc(Br)cc4)C(=O)N23)cc1	-4.2%	4.15µM*	5.22µM*	-11.4%
CN(C(=O)c1ccc(NC(=O)Cc2ccc(NC(=O)C3CCCN(C(=O)CCc4ccccc4)C3)cc2)cc1)C1CC1 (centres undefined)	14.1µM*	13.1µM*	?	-7.1%
COC(=O)C1=NN(c2ccccc2)C2(S1)SC(C(C)=O)=C(C)N2c1ccccc1 (centres undefined)	6.3%	?	0.1%	?
COC(=O)c1ccsc1NC(=O)CN1CCN(c2ccc(F)cc2)CC1	?	?	12.5%	?
O=C(c1cnc2c(c1)COc1ccc(Cl)cc1-2)c1ccccc1O	?	?	0.4%	-2.4%
O=C(c1ccco1)N1N=C(c2ccccc2)CC1c1ccc2nccnc2c1 (centres undefined)	?	?	7.38µM*	5.7%
O=C(CSc1nc2ccccc2c(=O)[nH]1)Nc1cccc([N+](=O)[O-])c1	-18.9%	-21.0%	1.17µM*	2.1%
N[C@H](Cc1c[nH]c2ccccc12)C(=O)O	/	4.2%	1.51µM*	/
CCCCN(CC)CCCNC(=S)Nc1ccc2nc(N3CCN(CC)CC3)cc(C)c2c1	?	2.94µM*	43.4%	-3.6%
Cc1ccc(N2C(=O)N(CC(=O)Nc3cc(Cl)ccc3C)C(=O)C2C)cc1 (centres undefined)	?	?	54.0%	0.0%
CCOC(=O)c1cnc2c(C)cc(C)cc2c1NCCCN1CCOCC1	-29.6%	?	4.2%	10.9%
CC(C)OCCCN1CN(S(=O)(=O)c2cccc(Cl)c2)c2nc3ccccc3nc21	-20.2%	?	9.28µM*	-1.5%
COc1cc2c(cc1OC)CN(C(=O)c1cc(S(=O)(=O)N3CCOCC3)c(Cl)cc1Cl)CC2	25.1µM*	?	5.22µM*	-3.5%
Cc1ccc(S(=O)(=O)CC(=O)c2cc(C)c(O)c(C)c2)cc1	17.0%	24.6%	1.5%	-14.8%
COc1ccc(-n2c(-c3ccc(Br)cc3)c[n+]3c2CCC3)cc1	-6.5%	6.57µM*	?	-9.7%
C/C(=N\NC(=O)c1ccccc1OCc1ccc(F)cc1)c1ccccn1	2.82µM*	1.47µM*	4.15µM*	94.8%
Cc1c(C(=O)NNc2cc(=O)n(C)c(=O)n2C)cccc1[N+](=O)[O-]	11.0%	-23.6%	6.4%	-3.3%
CCOC(=O)c1c(C)[nH]c(C(=O)OCC(=O)N2c3ccccc3CC2C)c1C (centres undefined)	10µM*	?	?	10.8%
CCN(CC)CCOc1cc2c(nn1)Oc1ccccc1N2C	-21.0%	13.1%	3.29µM*	-6.7%
Cc1cc(C)c(C)c(OCCNCc2ccccc2)c1	?	-19.6%	11.7µM*	-2.8%
CC(=O)c1c(C)oc2c1cc(O)c1ccccc12	?	33.4%	27.6%	0.0%
SMILES	HCV inhibitor	Pf growth 48h	Pf growth 96h	AMA1-RON2 inh
CCN1CC(CN(C)Cc2nc(-c3ccc(C(F)(F)F)cc3)oc2C)CC1=O (centres undefined)	-12.4%	?	?	2.7%
Cc1cc([N+](=O)[O-])ccc1NCc1ccc2c(c1)OCCO2	10µM*	?	?	-19.4%
CCn1c2ccccc2c2cc(NC(=O)CC(C)=O)ccc21	12.6µM*	-6.0%	-25.9%	0.2%
CCCCOc1ccc(C(=O)NNC(=O)c2cnccn2)cc1OC	12.6µM*	/	/	85.6%
Cc1nc2cc(NS(=O)(=O)c3ccccc3F)ccc2s1	-12.4%	10.2%	20.8%	-9.6%
CC(C)NC(=O)c1ccc(-c2ccc(F)c(F)c2)c2ccoc12	/	/	/	1.3%
CCOC(=O)C1CCN(C2CCN(C(=O)c3oc4c(C)c(C)ccc4c3C)CC2)CC1	-13.5%	13.1µM*	-15.1%	3.2%
O=C(Nc1ccncc1)c1cccn(Cc2ccccc2)c1=O	8.91µM*	13.0%	?	-4.8%
CCCCNC(=O)CN(C1CCCCC1)S(C)(=O)=O	12.7%	0.0%	/	-1.3%
O=C(C[C@@H]1C/C=C\C[C@@H](Cc2ccc(F)cc2)C(=O)OC[C@@H](Cc2ccccc2)NC1=O)N[C@H](CO)Cc1ccccc1	11.7%	/	/	-2.4%
CC(=O)c1ccc(C(=O)N2CCc3c([nH]c4ccccc34)C2c2ccccn2)s1 (centres undefined)	3.5%	?	?	?
CCOc1ccccc1CN1CCNC(=O)C1CC(=O)NCc1nc(C)cs1 (centres undefined)	/	4.7%	9.28µM*	9.6%
CCOC(=O)c1ccc(NS(=O)(=O)c2c(C)[nH]c(C)c2C(=O)N2CCCCC2)cc1	2.2%	?	-10.3%	0.0%
Cc1ccc(S(=O)(=O)c2c(N)n(Cc3ccco3)c3nc4ccccc4nc23)cc1	?	?	10.4µM*	3.4%
CCC(=O)Nc1ccc(C(=O)NNC(=O)c2ccccc2)cc1	6.4%	40.0%	28.5%	0.0%
CCOC(=O)c1[nH]c(C)c(C(=O)OCC(=O)N2CC(=O)Nc3ccccc32)c1C	?	?	9.28µM*	-17.2%
CSC(=NC#N)N1CCN(C(=NC#N)SC)CC1	-6.8%	9.28µM*	2.2%	2.5%
COc1ccccc1NS(=O)(=O)c1ccc(C(=O)NCC(c2ccco2)N2CCCCC2)cc1 (centres undefined)	-17.2%	/	/	0.0%
CCOC(=O)CNC(c1ccccc1)c1cc(Br)ccc1NC(C)=O (centres undefined)	-7.9%	?	-25.7%	-11.7%
COc1ccc(N(C(=O)CNC(=O)c2cccs2)C(C(=O)NC2CCCC2)c2ccncc2)cc1 (centres undefined)	16.7%	-5.1%	13.1µM*	-6.4%
COc1ccc(CN2C(=O)C(Cc3ccccc3)Nc3ncnc(N4CCN(c5ccccc5)CC4)c32)cc1 (centres undefined)	3.16µM*	2.62µM*	6.57µM*	-14.7%
CCc1cccc(CC)c1N1C(=O)c2cc(N3CCOCC3)c([N+](=O)[O-])cc2C1=O	17.3%	14.8%	11.2%	-10.5%
Cc1nn(-c2ccccc2)c(C)c1-c1nnc(-c2c(C)nn(-c3ccccc3)c2C)o1	?	11.7µM*	?	-3.2%

Screening data from PubChem BioAssay.
